Bioassay records (PubChem BioAssay)
SUMO HTRF inh: inhibitors of human SUMOylation (UBC9). inhibition, % at 35 µM. AID 2006. P63279. HTRF SUMOylation assay, SAE1/SAE2 + UBC9, in vitro. hit rate 0.36% among 290,000; in the data active = inhibition above about 50%, passing the limit was not always enough; inconclusive = no clear call, values can overlap the other calls
PABP polyA inh: blocks human PABP binding to poly(A) RNA. inhibition, % at 35 µM. P11940. fluorescence polarization. hit rate 1% among 290,000. AID 2014;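 note: calls also rest on retests at 20 µM and on dose response follow-up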
Target sequence (P11940 whole entry, looked up): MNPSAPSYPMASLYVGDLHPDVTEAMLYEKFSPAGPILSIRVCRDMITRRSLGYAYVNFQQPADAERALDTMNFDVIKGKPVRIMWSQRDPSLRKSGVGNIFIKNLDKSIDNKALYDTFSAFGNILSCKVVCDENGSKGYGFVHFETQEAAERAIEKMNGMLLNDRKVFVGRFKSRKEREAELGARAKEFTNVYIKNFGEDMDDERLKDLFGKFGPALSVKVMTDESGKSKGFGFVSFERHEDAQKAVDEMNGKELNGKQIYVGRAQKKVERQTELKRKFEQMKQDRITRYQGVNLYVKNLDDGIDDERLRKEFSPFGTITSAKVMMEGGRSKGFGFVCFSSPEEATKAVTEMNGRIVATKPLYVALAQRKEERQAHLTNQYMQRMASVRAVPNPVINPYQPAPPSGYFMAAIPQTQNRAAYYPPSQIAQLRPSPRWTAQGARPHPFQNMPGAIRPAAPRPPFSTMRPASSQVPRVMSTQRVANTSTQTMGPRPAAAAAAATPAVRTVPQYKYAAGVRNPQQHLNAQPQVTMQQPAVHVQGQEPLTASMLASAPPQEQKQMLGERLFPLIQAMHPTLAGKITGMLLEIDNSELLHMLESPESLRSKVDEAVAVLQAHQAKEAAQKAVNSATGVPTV
ALR inh: human ALR oxidase inhibition via reduced H2O2 | purified ALR, DTT oxidation, H2O2 HRP-luminol luminescence | inhibition, % (concentration not given with the values) | hit rate 3.8% among 290,000 | AID 485317;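 active = mean replicate inhibition above about 79%, with every replicate also reaching it, limit read from the data; inconclusive = only one of the two criteria met; inactive = mean below limit and not every replicate reaching it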
Efflux pump inh: antifungal efflux pump inhibition, Nile Red retention; S. cerevisiae Candida pump triplex; inhibition, % at 10 µM; hit rate 0.44% among 330,000; AID 485275;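 active = plate passing quality check with inhibition over a set limit, or well fluorescence over plate mean plus 4 SD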;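 note: Nile Red retained in pooled yeast measured as flow cytometry median fluorescence; higher means more Nile Red kept so more efflux inhibition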
MLLE-PAM2 inh: blocks PAM2 peptide binding to the PABP1 MLLE domain; inhibition, % at 20 µM; GST-MLLE / FITC-PAM2 fluorescence polarization; hit rate 0.36% among 360,000; in the data active = inhibition above about 35%, passing the limit was not always enough
eIF4H inh: inhibitors of RNA binding by human eIF4H; inhibition, % at 35 µM; hit rate 0.94% among 290,000; Q15056; eIF4H fluorescence polarization binding assay; AID 2012;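 note: calls also rest on retests at 20 µM and on dose response follow-up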
Of the large screens only hits and unclear results are named; the others gave an inactive call. Shown are actives, neighbours in structure and some others; about 4.7% of the full set was active somewhere. Unless noted, the rule behind the calls is not given here.

N#Cc1c(-c2ccccc2)nc(SCC(=O)Nc2ccccc2)[nH]c1=O	ALR inh 98
O=C(Nc1ccn(Cc2c(F)c(F)cc(F)c2F)n1)c1ccc(COc2ccccc2Cl)cc1	none
Cc1occc1C(=O)Nc1ccc2c(c1)CCC2	ALR inh 96
Nc1c(Cl)ncnc1N/N=C/c1cccc(O)c1	ALR inh 97.2
O=c1cc(O)c2sc(Nc3ccc(F)c(Cl)c3)nc2[nH]1	none
CC(C)(C)n1nnnc1C(c1cccnc1)N1CCOCC1 (configuration not stated)	none (no result: ALR inh)
Cc1ccc(NC(=S)Nc2cccc(-c3n[nH]c(=S)o3)c2)cc1	ALR inh 89
Cc1ccc(C)n1-c1sccc1C(=O)O	MLLE-PAM2 inh 45 (no result: ALR inh, Efflux pump inh)
CC(C)Cn1c(-c2cccc(S(=O)(=O)N3CCOCC3)c2)n[nH]c1=S	ALR inh 86.5 (no result: SUMO HTRF inh, PABP polyA inh, eIF4H inh)
CCC(c1nnnn1Cc1ccc2c(c1)OCO2)N1CCN(c2ccccc2)CC1 (configuration not stated)	ALR inh 90
COC(=O)c1ccc(S(=O)(=O)c2ccc(Cl)cc2)c(N)c1	none
CCN1/C(=C/C=C/C=C/c2sc3ccccc3[n+]2CC)Sc2ccccc21	Efflux pump inh 0.8 (no result: ALR inh, MLLE-PAM2 inh)
COc1ccc2c(/C=N/Nc3ccc(C(=O)O)cc3)c[nH]c2c1	ALR inh 88.1
CC(C)C[C@H](NC(=O)C1CCN(S(=O)(=O)c2ccccc2)CC1)C(=O)NCc1ccncc1	none (no result: SUMO HTRF inh, PABP polyA inh, eIF4H inh)
Cc1ccccc1N/N=C/c1ccc(C#N)cc1	none
COc1ccc(CC(=O)O/N=C(\N)Cc2ccc(OC)cc2)cc1	none (no result: ALR inh)
CCOC(=O)[C@@H]1[C@H]2COc3ccccc3[C@@H]2N2C(=O)N(c3cccc(F)c3)C(=O)[C@@]12C	none (no result: SUMO HTRF inh, PABP polyA inh, eIF4H inh)
COc1ccc(N(CC(=O)NC2CCCC2)C(=O)CCC(=O)Nc2nc(C)cs2)cc1OC	none
CNC(=O)COC(=O)c1ccc(NC(=O)CC#N)cc1	ALR inh 98
CC(C)CCNC(=O)c1c(CSc2ccc(Cl)cc2)noc1C(=O)NCc1ccccc1	none (no result: SUMO HTRF inh, PABP polyA inh, ALR inh, eIF4H inh)
CCNC(=O)COC(=O)c1cc(-c2ccco2)nc2ccccc12	PABP polyA inh 69, eIF4H inh 89
CSCCC1NC(=S)N(Cc2ccccc2)C1=O (configuration not stated)	none
COc1ccc(NS(=O)(=O)c2ccc(NC(=S)NC(=O)c3cccc(F)c3)cc2)nn1	MLLE-PAM2 inh 38
O=C(O)c1ccc(/C=N/N2CCN(Cc3ccc(Cl)cc3)CC2)cc1	none
CS(=O)(=O)Nc1ccc2c(c1)C(=O)OC2	none
CCOc1cccc(/C=N/Nc2nc(N3CCCC3)nc(N3CCCC3)n2)c1O	none
O=C(Cn1sc2ccccc2c1=O)NC12CC3CC(CC(C3)C1)C2	MLLE-PAM2 inh 53 (no result: ALR inh)
N#C/C(=C\c1ccc(OC(=O)c2ccc(Cl)s2)cc1)c1nc2ccccc2[nH]1	PABP polyA inh active, eIF4H inh 51.4
CC(C)CC(NC(=O)OC(C)(C)C)C(=O)NCc1ccccc1 (configuration not stated)	none
COc1cccc(CSc2nccn2C)c1	none
Cc1ccc(C(=O)N2[C@@H]3CN(C)C(=O)[C@@]2(Cc2ccccc2)[C@H]2C(=O)N(Cc4ccccc4)C(=O)[C@@H]32)cc1	none (no result: SUMO HTRF inh, PABP polyA inh, ALR inh, Efflux pump inh, eIF4H inh)
OCC[C@H]1C[C@@H](O)[C@H](O)[C@]2(Cc3ccccc3CCO2)O1	none (no result: SUMO HTRF inh, PABP polyA inh, ALR inh, eIF4H inh)
CCOC(=O)CC1c2nc3ccccc3cc2CN1C(=O)OCC (configuration not stated)	none (no result: SUMO HTRF inh, PABP polyA inh, ALR inh, Efflux pump inh, eIF4H inh)
COc1ccc(/C=N/Nc2ccc(C(=O)O)cc2)cc1Br	ALR inh 98.6
COc1cc(/C=C(\C#N)C(=O)NCc2cccs2)ccc1O	ALR inh 99
Oc1ccc2ccccc2c1/C=N/n1cnnc1	none
Cc1ccc2cc3c(NS(=O)(=O)c4cccc5nonc45)nn(CC(C)C)c3nc2c1	ALR inh 98
O=C(O)CC1S/C(=N/N=C/C=C/c2ccccc2)NC1=O (configuration not stated)	none
COc1ccccc1CNC(=O)CS(=O)Cc1nc(-c2ccccc2C)oc1C (configuration not stated)	ALR inh 99.2
O=C(CSc1ccccc1C(=O)N1CCN(c2ccc([N+](=O)[O-])cc2)CC1)N1CCCC1	none (no result: SUMO HTRF inh, PABP polyA inh, eIF4H inh)
Cc1ccc(C(=O)CC(SCC(=O)O)c2ccc([N+](=O)[O-])cc2)cc1 (configuration not stated)	ALR inh 99
O=C(O)c1cc(N/N=C/c2ccc(-c3ccccc3)cc2)ccc1Cl	ALR inh 99
Cc1ccccc1OCC(=O)Nc1sc2c(c1C#N)CC(C)(C)NC2(C)C	none
O=Cc1coc2ccc3ccccc3c2c1=O	MLLE-PAM2 inh 40.2
CCNC(=S)N(CCc1c(C)[nH]c2ccc(Cl)cc12)Cc1ccco1	none
S=C(NC1CC1)N1CCN(c2ccc(Cl)cc2)CC1	ALR inh 98
CC(C)(C)NC(=O)CSc1nccn1Cc1ccccc1	PABP polyA inh 42.3, eIF4H inh 67.6
COc1ccc(-n2c(C)cc(C(=O)CSc3nn4c(=O)c(C(C)(C)C)nnc4s3)c2C)cc1	none
CC12CCC(C(=O)N3CCN(c4ccccc4)CC3)(CC1=O)C2(C)C (configuration not stated)	ALR inh 98.9 (no result: MLLE-PAM2 inh)
COc1ccc(Nc2nc3[nH]c(=O)cc(O)c3s2)cc1	eIF4H inh 56.3
CCN(c1ccc(NC(=O)COC(=O)C(C)N=C2NS(=O)(=O)c3ccccc32)cc1)C(C)C (configuration not stated)	none (no result: SUMO HTRF inh, PABP polyA inh, ALR inh, Efflux pump inh, eIF4H inh)
COc1cc(OC)c(-c2c3cc(O)c(=O)cc-3oc3cc(O)c(O)cc23)cc1OC	SUMO HTRF inh 80.1, ALR inh inconclusive, eIF4H inh inconclusive
C[n+]1ccccc1/C=C/c1ccccc1Cl	PABP polyA inh 90.4, eIF4H inh 78.8
Cc1c(NC(=O)CN2CCN(c3ccc([N+](=O)[O-])cc3)CC2)c(=O)n(-c2ccccc2)n1C	none
Nc1nonc1-n1nnc(C(=O)N/N=C/C=C/c2ccccc2)c1CSC1=NCCS1	none
Cc1cccc(Nc2c(F)c(F)c(F)c(F)c2C(=O)O)c1	none
COc1ccc(S(=O)(=O)NCCSCc2ccccc2C)cc1Br	ALR inh 98
CCc1ccc(-c2nn(Cc3ccccc3)cc2/C=C/C(=O)O)cc1	ALR inh 79.7
COc1ccc(/C(N)=N/OC(=O)Cc2cccs2)cc1	none
CC(NC(=O)/C(C#N)=C/c1ccc(OCC(=O)O)cc1)c1ccccc1 (configuration not stated)	PABP polyA inh 64
Cc1ccc(-n2c([C@@H]3C[C@H]3c3ccccc3)n[nH]c2=S)cc1	ALR inh 85
O=S1(=O)CC(NCc2ccccc2)C(Nc2ccccc2)C1 (configuration not stated)	none
Cc1ccc(Nc2ncnc(Cl)c2N)cc1	none (no result: SUMO HTRF inh, PABP polyA inh, ALR inh, Efflux pump inh, eIF4H inh)
COc1ccccc1C(=O)Nc1cccc(-c2cn3ccsc3n2)c1	none (no result: ALR inh, Efflux pump inh, MLLE-PAM2 inh)
O=S(=O)(c1ccc(F)cc1)N1CN(Cc2ccco2)c2nc3ccccc3nc21	PABP polyA inh 122, eIF4H inh 122
CCCC(=O)Nc1cc(S(=O)(=O)N(CC)CC)ccc1Cl	ALR inh 98
Nc1nnc2cc(Br)ccc2n1	MLLE-PAM2 inh 75 (no result: SUMO HTRF inh, PABP polyA inh, ALR inh, Efflux pump inh, eIF4H inh)
